# Sampled rows, rich in hits. Any-hit rate of the full collection: about 9.2%.
# ELG1 genotox = genotoxicity induction in ELG1-luciferase HEK293T cells | HEK293T ELG1-luciferase reporter, luminescence, 16 h | Potency, µM (top dose mostly 46 µM), inactives show at the top dose activity change, positive = activation, actives largely listed as activators | 330,000 compounds, 1.3% hits | AID 504466; also: % of control where 0% means no effect; nearly all actives have a fitted effect of over 60% in size
#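 Genotoxic stress is detected as increased luminescence from luciferase-tagged ELG1 in HEK293T cells, measured with ONE-Glo after a 16 hr treatment at 37 °C.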
# SMN2 splice enh = SMN2 splice variant enhancement. Potency, µM (doses to about 46.1 µM), without a hit: top-dose activity change, positive = activation, usual class: activators. 210,000 compounds, 2.8% hits. HEK293 SMN2-luciferase splicing reporter, luminescence, 30-36 h; also: % of control where 0% means no effect; nearly all actives have a fitted effect of over 55% in size
#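 HEK293 cells carry an SMN2 minigene-luciferase reporter in which exon 7 inclusion puts luciferase in frame. Cells were seeded at 2000 cells/well, attached for 10-12 hours, then exposed to compounds for 30-36 hours at 37C before ONE-Glo luminescence.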
# NPC1 promoter act = activators of NPC1 promoter; AID 485313; Huh7 NPC1 promoter luciferase reporter, 24 h; 320,000 compounds, 2.4% hits; Potency, µM (highest dose often 9.22 µM), for inactives: at the highest dose activation, usual class: activators; also: % of control where 0% means no effect; nearly all actives have a fitted effect of over 60% in size
#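 In 1536-well qHTS, Huh7 cells harboring an NPC1 promoter–luciferase construct received compound for 24 h; activation was quantified by luminescence following luciferase reagent addition.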
# FLuc modulator = inhibits or activates purified firefly luciferase, miR-21 counter-screen; P08659; purified FLuc, Km substrates, luminescence inhibition; Potency, µM (doses to about 57.5 µM), for the others: top-dose activity change, negative = inhibition, hits mostly inhibitors; 360,000 compounds, 6.9% hits; AID 588342;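 also: plate controls were vehicle for no effect and reference inhibitor for full effect; nearly all actives have a fitted effect of over 55% in size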
# Target sequence (P08659 whole entry, looked up): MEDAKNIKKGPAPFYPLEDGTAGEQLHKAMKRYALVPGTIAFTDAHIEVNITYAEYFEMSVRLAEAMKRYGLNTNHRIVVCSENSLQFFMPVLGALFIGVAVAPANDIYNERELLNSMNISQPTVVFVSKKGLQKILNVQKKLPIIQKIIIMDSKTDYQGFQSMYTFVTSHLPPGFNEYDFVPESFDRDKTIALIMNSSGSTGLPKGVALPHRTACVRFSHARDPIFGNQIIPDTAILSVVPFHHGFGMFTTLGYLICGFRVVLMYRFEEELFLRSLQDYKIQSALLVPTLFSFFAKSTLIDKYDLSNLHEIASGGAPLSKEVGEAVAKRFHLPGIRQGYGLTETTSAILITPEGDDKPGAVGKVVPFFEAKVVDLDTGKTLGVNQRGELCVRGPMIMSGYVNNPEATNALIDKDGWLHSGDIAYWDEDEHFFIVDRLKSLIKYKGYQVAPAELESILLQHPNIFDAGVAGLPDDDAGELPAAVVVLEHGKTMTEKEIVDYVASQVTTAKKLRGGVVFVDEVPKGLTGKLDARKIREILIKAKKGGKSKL
#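 Purified P. pyralis luciferase (10nM final) with 10uM D-luciferin and 10uM ATP (Km levels) in 50mM Tris acetate pH 7.5, 10mM Mg acetate, 0.01% Tween-20, 0.05% BSA; qHTS 6-point titration, ~60 µM downward; luminescence read.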
# ELG1 DNA repair = blocks ELG1-dependent DNA repair in HEK293T cells; HEK293T ELG1-luciferase reporter, luminescence, 16 h; DNA damage induced by 5-fluorouridine; 330,000 compounds, 2.3% hits; Potency, µM (top dose mostly 46.1 µM), for the others: top-dose activity change, negative = inhibition, usual class: inhibitors; AID 504467; also: % is scaled to controls: 0 for no effect and ±100 for the full control effect; nearly all actives have a fitted effect of over 55% in size
#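 Quantitative HTS, concentration-response format. 2,000 cells/well co-treated with 5-fluorouridine and compound, 16 hr in 5% CO2 at 37 °C; ONE-Glo luminescence read after 30 min.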
# Rab9 promoter act = Rab9 promoter activation | Huh7 Rab9 promoter-luciferase reporter, luminescence, 24 h | Potency, µM (top dose mostly 9.22 µM), inactives show top-dose activation, negative = inhibition, actives largely listed as activators | 320,000 compounds, 2.8% hits | AID 485297; also: % of control where 0% means no effect; nearly all actives have a fitted effect of over 60% in size
#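 Stable Rab9-luc Huh7, 1500 cells/well, 2 h settle; cmpd in DMSO, 24 h, 37 °C/5% CO2; luciferase reagent 10 min RT; luminescence.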
# An asterisk follows results filed as active; ? = inconclusive; / = no result shown; [ ] = another dose, or the depositor's remark. Calls follow the shape of the dose curve; as a rule, active = well fitted curve in the direction sought with a large enough effect; inconclusive = small, poorly fitted or top-dose-only effect, or another doubt; inactive = no such curve, though single readings can be large; an effect the other way counts as inactive or inconclusive. Potency is read from the fitted curve at half-maximal effect.
SMILES,ELG1 genotox,SMN2 splice enh,NPC1 promoter act,FLuc modulator,ELG1 DNA repair,Rab9 promoter act
CCOC(=O)c1cc(NC(=O)Nc2ccccn2)c(C)nc1C,4%,0%,13%,-1%,14%,2%
Cc1cccc(OCC2=NS(=O)(=O)c3ccccc3N2)c1,15%,16%,28%,19µM*,0%,27%
CCCNC(=O)c1ccc2c(c1)N=C(C)c1c(C)ccc(C)c1S2,/,4µM*,/,?,/,/
CCc1nc(SCc2ccccc2C#N)n[nH]1,4%,/,1%,-6%,4%,-2%
COc1ccc(C(=O)CN(CCC(=O)O)S(=O)(=O)c2ccc([N+](=O)[O-])cc2)cc1,-9%,/,-1%,4%,3%,-3%
CN(C)CCn1c(=O)n(-c2cccc(Cl)c2)c(=O)c2c3c(sc21)CCCCC3,0%,/,-2%,5%,-1%,7%
Cc1cc(C)cc(OCCCn2c(CCNC(=O)C3CCCCC3)nc3ccccc32)c1,/,-8%,/,?,/,/
NS(=O)(=O)c1ccc(O)c(NC(=O)c2ccc([N+](=O)[O-])o2)c1,-6%,/,-5%,?,?,-5%
COc1cccc(NS(=O)(=O)c2ccc3c(c2)n(C)c(=O)n3C)c1,/,-60%,/,3%,/,/
Cc1cc(SCC(=O)N2CCC(c3noc4ccc(F)cc34)CC2)nc2ccccc12,-16%,-38%,-7%,-3%,21µM*,-9%
O=C(Nc1ccc(O)cc1)c1ccc(C(=O)c2ccccc2)o1,9%,7%,?,7.6µM*,23%,20%
Cc1ccc(N=Nc2ccc(O)cc2)c(Br)c1,12µM*,/,?,3.4µM*,?,3.2µM*
COC(=O)c1ccccc1NC(=O)c1cc2ccccc2o1,-1%,/,?,13µM*,?,?
CCOc1ccc(-c2nnn(CCC(=O)O)n2)cc1OC,-2%,16%,-2%,-2%,-14%,0%
c1ccc(COc2ccc(Oc3nc(N4CCCCC4)nc(N4CCOCC4)n3)nn2)cc1,13%,22µM*,-3%,1%,?,-8%
CCOc1cc(/C=C(\C#N)C(=O)Nc2ccccn2)ccc1O,9%,/,-7%,17µM*,5%,1%
CCOc1ccccc1NC(=O)Nc1nnc(N2CCCCCC2)s1,/,/,/,15µM*,/,/
CCOc1ccc2c(c1)S/C(=C\c1cccs1)C(=O)N2,?,/,?,9.5µM*,?,?
Cc1nc2ccccc2c2oc(C(=O)NCCN3CCCCC3C)cc12 (stereo not drawn),8%,5%,-1%,5%,-3%,0%
O=C(CN1CCC(NC(=O)Nc2ccc(F)cc2)CC1)Nc1ccccc1[N+](=O)[O-],-8%,/,-2%,-5%,18µM*,15%
COc1ccc(SCC(=O)c2cc(C)c(OC(=S)N(C)C)c(C)c2)cc1,15%,-12%,27%,17µM*,-14%,?
O=C(NCC(O)CO)c1ccc2[nH]c3ccccc3c2c1 (stereo not drawn),0%,8%,-4%,?,0%,0%
COc1ccc(NC(=O)Nc2ccccc2F)c(C)c1,7%,/,24%,-9%,?,?
CC1CCCCN1Cc1c(O)ccc2c(=O)c(-c3nc4ccccc4s3)c(N)oc12 (stereo not drawn),2%,14%,2%,12µM*,9%,-7%
Cc1ccc(N=Nc2c(O)ccc3cc(S(=O)(=O)O)ccc23)cc1,/,-6%[9.22 µM],/,/,/,/
SMILES,ELG1 genotox,SMN2 splice enh,NPC1 promoter act,FLuc modulator,ELG1 DNA repair,Rab9 promoter act
CCC1C/C(=C\c2cc(OC)c(OC)cc2OC)C(=O)/C(=C/c2cc(OC)c(OC)cc2OC)C1 (stereo not drawn),-13%,/,-5%,2%,6.5µM*,1%
CCN(CC)c1cc2c(cc1F)c(=O)c(S(=O)(=O)c1ccc(C)cc1)cn2Cc1ccc(F)cc1,/,/,/,-2%,/,/
Cc1cccc(C(=O)N2CCCC(c3nc(-c4ccc(C)o4)no3)C2)c1 (stereo not drawn),9%,/,?,?,?,4µM*
CCOC(=O)C1=C(c2ccccc2)NC(N)=NC1c1ccc(OCc2ccc(Cl)cc2)c(OC)c1 (stereo not drawn),-5%,/,1%,13µM*,15%,2%
O=C(CN(c1cccc(Cl)c1)S(=O)(=O)c1ccc(Cl)cc1)N1CCc2ccccc2C1,-1%,-29%,-1%,-8%,-7%,0%
CCN(C(=O)c1ccco1)c1nc(-c2ccc(OC)cc2)cs1,?,/,3.2µM*,12µM*,?,4µM*
Nn1c(COc2cccc(Cl)c2)nc2ccccc2c1=O,9%,?,16%,?,?,25%
O=C(CSc1nnc2[nH]c(=O)cc(-c3ccccc3)n12)Nc1ccc(F)cc1F,/,/,/,1.9µM*,/,/
Oc1oc(-c2ccco2)nc1C=Nc1ccccc1,0%,/,-2%,-5%[2.3 µM],0%,11%
COc1ccc(C(=O)NCc2ccccc2CN2CCCC2)cc1S(=O)(=O)Nc1ccc(C)cc1,-2%,/,-3%,-7%,-20%,7%
Oc1[nH]c(=S)sc1C=C1N=c2ccccc2=N1,?,/,?,6µM*,?,27%
COC(=O)c1c(C(=O)OC)c2cc(C(=O)c3ccccc3)ccn2c1Cl,-1%,-56%,1%,?,26µM*,6%
CC(=O)Nc1cc(C)c2nc(NC(C)=O)sc2c1,?,/,24%,?,?,26%
C/C(=N/N1CCN(c2ccccn2)CC1)c1cccc([N+](=O)[O-])c1,0%,-13%[1.84 µM],7%,-8%,1%,2%
Nc1ccccc1SC/C=C/CSc1ccccc1N,12%,/,10%,?,25%,17%
CCOc1ccc(OCCn2nnc3ccccc3c2=O)cc1,18µM*,16µM*,3.5µM*,13µM*,?,2.8µM*
O=C(NC1CCCCC1)c1ccc(-c2ccccc2[N+](=O)[O-])o1,2.1µM*,/,0.71µM*,3.8µM*,?,1.4µM*
O=c1c(-c2cc(-c3ccccc3)nc3c2COc2ccc(Cl)cc2-3)coc2ccccc12,/,-6%,/,-4%,/,/
Cc1csc(NC(=O)CCNC(=O)c2ccccc2Cl)n1,0%,3%,-3%,-3%,-12%,0%
Cc1ccnc(NC(=O)CNC(=O)c2cccs2)c1,3%,/,2%,1%,8%,-4%
Cc1nn(-c2ccccc2)c(Cl)c1/C=N/NC(=O)c1ccc(CNc2ccccc2)o1,1%,?,15%,2.1µM*,?,5%
CCOc1ccc2oc(C(=O)NC(C)(C)CC)c(C)c2c1,?,?,?,17µM*,?,2.5µM*

# Assay outcomes: PubChem, National Center for Advancing Translational Sciences (NCATS)
